We go through 7 compounds from PubChem BioAssay (NCI).

Some test systems named below: HCT-15 colon; HT29 colon; SNB-75 CNS; SNB-19 CNS; U251 CNS; PC-3 prostate; SK-MEL-5 melanoma; UACC-62 melanoma; LOX IMVI melanoma; SK-MEL-28 melanoma; EKVX NSCLC; SN12C renal; UO-31 renal; TK-10 renal; ACHN renal; CAKI-1 renal; A498 renal; CCRF-CEM leukemia; HL-60(TB) leukemia.
Holding throughout (assay): NCI-60 one-dose screen, 48 h (100 = growth as untreated, 0 = no growth, -100 = all killed)
What all share (conditions): 10 µM unless noted

Several values for one entry are separate records, joined by “and”; a condition that tells them apart may be missing. Identical values can stand only once. Compounds without any hit were thinned out: in the full panel of roughly 83,000, 20% have a hit.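 Step 1: grow cells in 96-well plates. Step 2: add test compound at a single concentration. Step 3: incubate 48 h. Step 4: record percent growth.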 Activity calls are given as the source filed them. How the source made its calls: active means growth percent below 10; inactive means the rest.

Regarding `CC[C@H](C)[C@H](NC(=O)[C@H]1CCCCN1C)C(=O)N(C)[C@H](C[C@@H](OC(C)=O)c1nc(C(=O)N[C@@H](Cc2ccccc2)C[C@H](C)C(=O)O)cs1)C(C)C`, the growth with HCT-15 colon is 9.59% (active); in the assay with HT29 colon, -18.7% (active); in the assay on SNB-75 CNS, 31.4% (inactive); with SNB-19 CNS, 36.7% (inactive); in the assay with U251 CNS it was 15% (inactive); in the assay with PC-3 prostate, 26.1% (inactive). Besides, the growth in the assay on SK-MEL-5 melanoma is -71.7% (active); in the assay with UACC-62 melanoma it was 52.8% (inactive); in the assay on LOX IMVI melanoma, 9.84% (active); in the assay with SK-MEL-28 melanoma, 50.6% (inactive); in the assay on EKVX NSCLC it was 38.4% (inactive); with SN12C renal, 47.5% (inactive). The growth with UO-31 renal is 38.2% (inactive); in the assay on TK-10 renal it was 22.8% (inactive); in the assay with ACHN renal, 14.3% (inactive); in the assay with CAKI-1 renal, 35.9% (inactive); with A498 renal, -2.03% (active); in the assay on CCRF-CEM leukemia, 7.95% (active).
Turning to `Cn1cc(-c2csc(-c3cn(CCCCN4CCOCC4)c4ccc(F)cc34)n2)c2cccnc21`, the growth in the assay on HCT-15 colon was 61.7% (inactive); in the assay with HT29 colon, -64% (active); in the assay with SNB-75 CNS it was 61.9% (inactive); in the assay with SNB-19 CNS, 88.2% (inactive); in the assay with U251 CNS, 67.3% (inactive); in the assay with PC-3 prostate, 49.3% (inactive). Also, the growth is 48.1% (inactive) in the assay with SK-MEL-5 melanoma; 22.8% (inactive) with UACC-62 melanoma; 67.6% (inactive) in the assay with LOX IMVI melanoma; -87.1% (active) in the assay with SK-MEL-28 melanoma; 72.7% (inactive) in the assay with EKVX NSCLC; 72.2% (inactive) in the assay on SN12C renal. Moreover, the growth in the assay on UO-31 renal was 44.4% (inactive); with TK-10 renal it was 75.4% (inactive); in the assay with ACHN renal, 86.3% (inactive); in the assay on CAKI-1 renal, 76.1% (inactive); with A498 renal, 46.7% (inactive); with HL-60(TB) leukemia it was 76.2% (inactive). In addition, in the assay with CCRF-CEM leukemia, the growth is -59.6% (active).
Take `CN(C)c1ccc([N+](=O)[O-])c([N+](=O)[O-])c1`: the growth with HCT-15 colon is 110% (inactive) and 100% (inactive); in the assay on HT29 colon, 109% (inactive) and 102% (inactive); in the assay with SNB-75 CNS, 93% (inactive) and 86.4% (inactive); with SNB-19 CNS, 106% (inactive) and 102% (inactive); in the assay on U251 CNS, 101% (inactive) and 96.9% (inactive); with PC-3 prostate it was 105% (inactive) and 100% (inactive). For the same compound, the growth is 101% (inactive) and 97% (inactive) with SK-MEL-5 melanoma; 97.6% (inactive) and 90.3% (inactive) in the assay with UACC-62 melanoma; 93% (inactive) with LOX IMVI melanoma; 104% (inactive) in the assay with SK-MEL-28 melanoma; 96% (inactive) and 96.2% (inactive) with EKVX NSCLC; 105% (inactive) and 97.7% (inactive) in the assay with SN12C renal. The growth in the assay on UO-31 renal was 117% (inactive) and 84.7% (inactive); with TK-10 renal, 135% (inactive) and 114% (inactive); in the assay with ACHN renal it was 98.1% (inactive) and 106% (inactive); in the assay on CAKI-1 renal it was -35% (active) and 87.6% (inactive); in the assay on HL-60(TB) leukemia, 66.7% (inactive) and 88.1% (inactive); in the assay on CCRF-CEM leukemia, 80.9% (inactive) and 94.2% (inactive).
Regarding `N#CC(C#N)=C(C#N)C#N`, the growth in the assay with HCT-15 colon is 97.9% (inactive); with HT29 colon it was 110% (inactive); in the assay with SNB-75 CNS, 87.7% (inactive); with SNB-19 CNS it was 102% (inactive); in the assay on U251 CNS, 99.8% (inactive); in the assay on PC-3 prostate, 96.8% (inactive). Also, the growth in the assay with SK-MEL-5 melanoma was 102% (inactive); in the assay with UACC-62 melanoma it was 101% (inactive); in the assay with LOX IMVI melanoma, 52.3% (inactive); in the assay on SK-MEL-28 melanoma, 105% (inactive); in the assay on SN12C renal it was 110% (inactive); in the assay on UO-31 renal it was 90.9% (inactive). Further, the growth with ACHN renal was 94.8% (inactive); in the assay with CAKI-1 renal, 125% (inactive); with A498 renal, 110% (inactive); in the assay on HL-60(TB) leukemia, 107% (inactive).
In the case of `CCC(=O)C(CC(C)[N+](C)(C)C)(c1ccccc1)c1ccccc1` (stereo unspecified), the growth in the assay on HCT-15 colon was 97.6% (inactive); with HT29 colon, 108% (inactive); with SNB-75 CNS, 93.8% (inactive); in the assay with SNB-19 CNS, 96.8% (inactive); in the assay on U251 CNS, 97.9% (inactive); in the assay with PC-3 prostate, 103% (inactive). The growth was 97.2% (inactive) with SK-MEL-5 melanoma; 101% (inactive) in the assay on UACC-62 melanoma; 96.7% (inactive) in the assay with LOX IMVI melanoma; 106% (inactive) in the assay on SK-MEL-28 melanoma; 98.2% (inactive) in the assay with SN12C renal; 95.9% (inactive) with UO-31 renal. Also, the growth is 98.1% (inactive) in the assay with TK-10 renal; 95.4% (inactive) in the assay on CAKI-1 renal; 111% (inactive) in the assay with A498 renal; 109% (inactive) with HL-60(TB) leukemia; 114% (inactive) with CCRF-CEM leukemia.
For the compound `O=C=Nc1ccc(Br)cc1`, the growth in the assay with HCT-15 colon is 96.5% (inactive); in the assay on HT29 colon it was 118% (inactive); in the assay with SNB-75 CNS, 99.1% (inactive); with SNB-19 CNS, 111% (inactive); in the assay with U251 CNS, 110% (inactive); in the assay on PC-3 prostate it was 78.8% (inactive). In addition, the growth is 81% (inactive) in the assay on SK-MEL-5 melanoma; 97.4% (inactive) with UACC-62 melanoma; 106% (inactive) in the assay on LOX IMVI melanoma; 110% (inactive) in the assay with SK-MEL-28 melanoma; 102% (inactive) in the assay on EKVX NSCLC; 111% (inactive) in the assay with SN12C renal. The growth is 102% (inactive) in the assay with UO-31 renal; 109% (inactive) with TK-10 renal; 114% (inactive) in the assay with ACHN renal; 104% (inactive) in the assay on CAKI-1 renal; 94.2% (inactive) in the assay with A498 renal; 96.4% (inactive) with HL-60(TB) leukemia. The growth in the assay on CCRF-CEM leukemia was 103% (inactive).
For the compound `C[C@]12CC[C@H]3[C@@H](CC=C4c5nc(-c6ccc(Br)cc6)sc5CC[C@@]43C)[C@@H]1CC[C@@H]2O`, the growth was 89.1% (inactive) in the assay with HCT-15 colon; 109% (inactive) in the assay with HT29 colon; 78.4% (inactive) in the assay on SNB-75 CNS; 84.4% (inactive) in the assay with SNB-19 CNS; 63.4% (inactive) with U251 CNS; 101% (inactive) with PC-3 prostate. The growth is 97.1% (inactive) in the assay with SK-MEL-5 melanoma; 84.4% (inactive) in the assay on UACC-62 melanoma; 90% (inactive) in the assay with LOX IMVI melanoma; 90.1% (inactive) with SK-MEL-28 melanoma; 109% (inactive) in the assay on EKVX NSCLC; 91.4% (inactive) with SN12C renal. The growth is 95.6% (inactive) with UO-31 renal; 110% (inactive) in the assay with TK-10 renal; 93.4% (inactive) in the assay on ACHN renal; 85.4% (inactive) with CAKI-1 renal; 107% (inactive) in the assay on A498 renal; 94.3% (inactive) with HL-60(TB) leukemia. In addition, the growth with CCRF-CEM leukemia was 96.1% (inactive).
